Broadly, the AC50 is the concentration at which the activity in the assay is half-maximal.

Records with an inconclusive call do not appear. Calls of active or inactive are those of the source. How the source made its calls, unless noted: active means hit-call score of the fitted dose curve at least 0.9, where 1 is the maximum; inconclusive means response in the unintended direction; inactive means score below 0.9.

Assay [1] can be described thus: CEETOX_H295R_MTT_cell_viability: Viability Assessment in the CeeTox HT-H295R MTT Assay (AID 2283718; active means hit-call score of the fitted dose curve at least 0.9, where 1 is the maximum; inactive means score below 0.9;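 further: curve fitted both ways so AC50 may mark viability loss or gain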). Summed up:
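H295R cells prestimulated 48 h with 10 uM forskolin, then exposed 48 h to test chemical (0.1% DMSO final). Viability by MTT (0.5 mg/ml, 4 h, 37 C), absorbance 570/650 nm; percent change versus DMSO, bidirectional fit.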

The target of assay [2] is rat Thyrotropin Releasing Hormone Receptor (TRH), Trhr (gene 25570) (UniProt Q01717). The assay is described as follows: NVS_GPCR_rTRH: NovaScreen (NVS) G Protein-Coupled Receptor Assay for rat Thyrotropin Releasing Hormone Receptor (TRH) (AID 2283329).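 Further: hit means lower bound tracer signal versus DMSO baseline.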 The method in brief: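 Competitive radioligand binding on rat forebrain membrane preparations, with filtration and scintillation readout after 4 h. Primary testing in duplicate at 25 uM; actives confirmed in concentration-response. DMSO defined baseline.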

Assay [3] can be described thus: CCTE_Deisenroth_AIME_384WELL_CTox_Inactive: Cytotoxicity Assessment (CTOX) in CCTE's 384-well Estrogen Receptor Transactivation Assay without AIME metabolic competence (metabolism negative), Deisenroth Lab (AID 2284039).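 Further: cell viability via live-cell protease substrate cleaved to fluorescent probe; loss of fluorescence signal means loss of viability.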 The method in brief: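 Fluorescent protease-substrate viability readout after 24 h exposure of VM7Luc4E2 cells to conditioned medium. Chemicals (0.002–200 uM) first sat 2 h over alginate-water beads, no S9. Data fitted bidirectionally, loss of signal meaning viability loss.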

Read-out in assay [4]: Tumor necrosis factor (Homo sapiens) (UniProt P01375)
The assay is described as follows: BSK_BT_xTNFa: BioMAP Diversity Plus: BT Assay for Tumor necrosis factor alpha (TNF-alpha) Biomarker Activity (AID 2284230; active means hit-call score of the fitted dose curve at least 0.9, where 1 is the maximum; inactive means score below 0.9). To be noted: primary human B cells with PBMC. The method in brief: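 Read-out: Luminex xMAP quantitation of secreted TNF-alpha from a B cell/PBMC co-culture 24 h after compound addition. Signal analysed relative to DMSO vehicle, positive fitting direction.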

Read-out in assay [5]: Vascular cell adhesion molecule 1 (VCAM1), VCAM1 (gene 7412)
Nature of the assay: BSK_MyoF_VCAM1: BioMAP Diversity Plus: MyoF Assay for Vascular cell adhesion molecule 1 (VCAM1) Biomarker Activity (AID 2284231; active means hit-call score of the fitted dose curve at least 0.9, where 1 is the maximum; inactive means score below 0.9). To be noted: primary human lung fibroblasts. Summed up: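 MyoF system, lung fibroblasts; 24 h post-dose; VCAM-1 by ELISA; gain-of-signal fit vs DMSO baseline.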

Read-out in assay [6]: Collagen I, COL1A1 (gene 1277)
Nature of the assay: BSK_MyoF_CollagenI: BioMAP Diversity Plus: MyoF Assay for Collagen I Biomarker Activity (AID 2284238; active means hit-call score of the fitted dose curve at least 0.9, where 1 is the maximum; inactive means score below 0.9). Particulars: primary human lung fibroblasts. Summed up: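 ELISA readout of Collagen I after 24 h chemical treatment of primary human lung fibroblast cultures; gain of signal scored relative to DMSO vehicle baseline.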

Read-out in assay [7]: Interleukin 17F (IL17F), IL17F (gene 112744)
Nature of the assay: BSK_BT_xIL17F: BioMAP Diversity Plus: BT Assay for Interleukin 17F (IL17F) Biomarker Activity (AID 2284243; active means hit-call score of the fitted dose curve at least 0.9, where 1 is the maximum; inactive means score below 0.9). To be noted: primary human B cells with PBMC. Summed up:
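Secreted IL-17F, read on LumineX xMAP beads, was taken as the endpoint. Cultures combined human B cells and peripheral blood mononuclear cells, sampled 24 hours after dosing, with DMSO serving as negative control.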

Read-out in assay [8]: Actin alpha 1 (ACTA1), ACTA1 (gene 58)
Nature of the assay: BSK_MyoF_ACTA1: BioMAP Diversity Plus: MyoF Assay for Actin alpha 1 (ACTA1) Biomarker Activity (AID 2284244; active means hit-call score of the fitted dose curve at least 0.9, where 1 is the maximum; inactive means score below 0.9). To be noted: primary human lung fibroblasts. The method in brief:
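Measured by ELISA: alpha-smooth muscle actin in human primary lung fibroblasts 24 h after dosing, with DMSO as baseline and upward signal change as the fitted direction.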

Read-out in assay [9]: Basic fibroblast growth factor (bFGF), FGF2 (gene 2247)
The assay is described as follows: BSK_MyoF_bFGF: BioMAP Diversity Plus: MyoF Assay for Basic fibroblast growth factor (bFGF) Biomarker Activity (AID 2284246; active means hit-call score of the fitted dose curve at least 0.9, where 1 is the maximum; inactive means score below 0.9). Particulars: primary human lung fibroblasts. The method in brief: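 In this multiplexed cell system, lung fibroblasts (human primary) receive test chemical for 24 h before ELISA detection of bFGF; DMSO defines baseline and the analysis direction is positive.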

Read-out in assay [10]: Interleukin-8 (IL8), CXCL8 (gene 3576)
The assay is described as follows: BSK_MyoF_IL8: BioMAP Diversity Plus: MyoF Assay for Interleukin-8 (IL8) Biomarker Activity (AID 2284261; active means hit-call score of the fitted dose curve at least 0.9, where 1 is the maximum; inactive means score below 0.9). To be noted: primary human lung fibroblasts. Summed up:
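Lung fibroblasts (human primary) → chemical exposure → 24 h → IL-8 measured by ELISA. Signal increase scored versus DMSO control.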

Assay [11] can be described thus: BSK_MyoF_SRB: Viability Assessment in the BioMAP Diversity Plus: MyoF Assay (AID 2284267; active means hit-call score of the fitted dose curve at least 0.9, where 1 is the maximum; inactive means score below 0.9;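 further: total protein by SRB absorbance in parallel cultures as cytotoxicity measure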). To be noted: primary human lung fibroblasts. The method in brief: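 Cytotoxicity in primary human lung fibroblasts is gauged by SRB total-protein staining 24 h after dosing, with DMSO as the negative control.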
Assay [12] has as its target human Phosphodiesterase 10 (PDE10), PDE10A (gene 10846) (UniProt Q9Y233). The assay is described as follows: NVS_ENZ_hPDE10: NovaScreen (NVS) Enzymatic Assay for human Phosphodiesterase 10 (PDE10) (AID 2283195). The method in brief:
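Fluorescence/mobility-shift readout of PDE10A enzyme activity, taken 1 h post-dosing. Primary screen in duplicate at 25 uM; actives (e.g. ≥30% inhibition) retested as singleton concentration-response, top concentration 50 uM.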

In assay [13] the test system is Thyroperoxidase (TPO), gene 54314. The assay is described as follows: CCTE_Simmons_AUR_rTPO: CCTE's Amplex UltraRed Assay for Thyroperoxidase (TPO) Inhibition, Simmons Lab (AID 2283662).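 Further: potency for loss of signal meaning inhibition of peroxidase activity.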 The method in brief:
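Rat thyroid microsomes (5 ug protein) were incubated with test compound (8 concentrations, 5 nM–87.5 uM final, 0.5% DMSO), 25 uM Amplex UltraRed and 300 uM H2O2 in 200 mM phosphate buffer for 30 min at 37C in the dark; fluorescence read at 544/590 nm.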

Assay [14] in a line: CCTE_Simmons_CellTiterGLO_HEK293T: Viability Assessment in CCTE's Assays for Thyroperoxidase (TPO) Inhibition, Simmons Lab (AID 2283665).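 On AC50: cells exposed to compound for 24 h before readout; actives reduce ATP signal below DMSO vehicle meaning cytotoxicity.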 The method in brief:
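Cytotoxicity counter-screen: human HEK293T cells in low-serum (1% FBS) medium receive test chemical, 5 nM to 87.5 uM final, for 24 h; ATP is quantified by luciferase luminescence.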
(Cellular ATP, detected with luciferase, serves as a proxy for viable cell number.)

Assay [15] concerns the target Luciferin 4-monooxygenase (Photinus pyralis) (UniProt P08659). Nature of the assay: CCTE_Simmons_QuantiLum_inhib_2: CCTE's Firefly Luciferase Inhibition Assay, Simmons Lab (AID 2283767).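 On AC50: potency for inhibitors that lower luciferase luminescence relative to DMSO.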 The method in brief:
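Counter-screen for nonspecific enzyme inhibition: purified firefly luciferase incubated 30 min at 37C with chemicals up to 87.5 uM final, then luminescence measured after luciferin/dATP injection; activity fitted against DMSO baseline.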

Assay [16] deals with human RAR-related Orphan Receptor gamma (RORg), RORC (gene 6097) (UniProt P51449). Nature of the assay: ATG_RORg_TRANS: Attagene TRANS-FACTORIAL HepG2 Assay for human RAR-related Orphan Receptor gamma (RORg) (AID 2283011). The method in brief:
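Transient MRTU transfection of HepG2 (TRANS format, exogenous NR-Gal4 chimera). 24 h dosing. Total RNA → oligo(dT) RT → PCR → 6-FAM labelling → HpaI cut → CE. Gain vs DMSO.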

For assay [17], the target named is human Retinoic Acid Receptor gamma (RARg), RARG (gene 5916) (UniProt P13631). Nature of the assay: ATG_RARg_TRANS: Attagene TRANS-FACTORIAL HepG2 Assay for human Retinoic Acid Receptor gamma (RARg) (AID 2283009). The method in brief: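 HepG2, RARg-GAL4 TRANS system, 24 h exposure; reporter mRNA by RT-PCR + CE fluorescence; increase over DMSO.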
The target in assay [18] is Retinoic acid receptor alpha (Homo sapiens) (UniProt P10276). The assay is described as follows: ATG_RARa_TRANS: Attagene TRANS-FACTORIAL HepG2 Assay for human Retinoic Acid Receptor alpha (RARa) (AID 2283005). The method in brief: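 HepG2 cells transiently transfected with multiple reporter units expressing chimeric RARα-GAL4 fusion, with GAL4-UAS-driven reporters. After 24 h compound exposure, reporter mRNA induction quantified by RT-PCR and capillary electrophoresis with fluorescent labeling; gain-of-signal fitted relative to DMSO control.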

Assay [19] in a line: CCTE_Harrill_HTTr_CellCount_MCF7: CCTE's Cell Proliferation Assessment for the High-Throughput Transcriptomics (HTTr) Platform, Harrill Lab (AID 2284012).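 Further: count of Hoechst-stained nuclei per well by high-content imaging in MCF-7 cells; cells exposed to compound for six hours; intended direction is loss of nuclei count meaning fewer cells.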 Summed up:
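Nuclei counting (Hoechst, high content imaging) in MCF-7 after a 6 h treatment at eight concentrations. Activity fitted bidirectionally, DMSO as negative control.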

Assay [20] deals with human Retinoic Acid Receptor beta (RARb), RARB (gene 5915) (UniProt P10826). Nature of the assay: ATG_RARb_TRANS: Attagene TRANS-FACTORIAL HepG2 Assay for human Retinoic Acid Receptor beta (AID 2283004). The method in brief: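 Readout is reporter mRNA induction: RNA reverse-transcribed, PCR-amplified, FAM-labelled, HpaI-cut and resolved by capillary electrophoresis. Transiently transfected HepG2 cells carrying exogenous NR–Gal4 chimeras were dosed for 24 h; activity fitted upward relative to DMSO.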
Chain of human Retinoic Acid Receptor beta (RARb), RARB (gene 5915) (P10826 whole entry, looked up, the tested form may be a part): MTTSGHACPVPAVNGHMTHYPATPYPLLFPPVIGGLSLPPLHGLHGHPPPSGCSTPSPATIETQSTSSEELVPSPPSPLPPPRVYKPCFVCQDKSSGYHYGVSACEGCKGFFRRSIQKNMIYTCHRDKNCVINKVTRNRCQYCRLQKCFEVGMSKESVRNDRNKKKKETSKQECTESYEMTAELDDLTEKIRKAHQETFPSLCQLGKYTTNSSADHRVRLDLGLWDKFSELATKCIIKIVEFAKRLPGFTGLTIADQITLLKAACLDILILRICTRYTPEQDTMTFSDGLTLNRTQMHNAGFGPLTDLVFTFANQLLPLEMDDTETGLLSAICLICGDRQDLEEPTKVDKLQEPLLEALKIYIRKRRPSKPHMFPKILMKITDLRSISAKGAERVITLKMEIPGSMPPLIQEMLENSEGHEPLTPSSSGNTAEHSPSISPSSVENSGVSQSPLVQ

Chain of human RAR-related Orphan Receptor gamma (RORg), RORC (gene 6097) (P51449 whole entry, looked up, the tested form may be a part): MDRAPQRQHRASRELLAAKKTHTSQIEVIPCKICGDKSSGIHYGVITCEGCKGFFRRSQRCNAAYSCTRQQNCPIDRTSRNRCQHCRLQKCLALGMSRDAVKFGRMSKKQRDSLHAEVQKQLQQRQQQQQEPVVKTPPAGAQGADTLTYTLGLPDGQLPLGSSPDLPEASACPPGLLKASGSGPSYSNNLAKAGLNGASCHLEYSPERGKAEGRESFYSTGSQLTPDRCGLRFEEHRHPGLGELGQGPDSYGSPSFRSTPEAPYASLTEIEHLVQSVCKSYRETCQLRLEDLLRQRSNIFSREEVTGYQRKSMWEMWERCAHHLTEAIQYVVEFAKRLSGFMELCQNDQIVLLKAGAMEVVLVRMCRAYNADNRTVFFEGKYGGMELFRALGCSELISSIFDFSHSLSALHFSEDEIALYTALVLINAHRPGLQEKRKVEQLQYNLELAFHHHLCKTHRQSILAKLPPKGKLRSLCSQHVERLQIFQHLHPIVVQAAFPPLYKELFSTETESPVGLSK
Chain of Tumor necrosis factor (Homo sapiens) (P01375 whole entry, looked up): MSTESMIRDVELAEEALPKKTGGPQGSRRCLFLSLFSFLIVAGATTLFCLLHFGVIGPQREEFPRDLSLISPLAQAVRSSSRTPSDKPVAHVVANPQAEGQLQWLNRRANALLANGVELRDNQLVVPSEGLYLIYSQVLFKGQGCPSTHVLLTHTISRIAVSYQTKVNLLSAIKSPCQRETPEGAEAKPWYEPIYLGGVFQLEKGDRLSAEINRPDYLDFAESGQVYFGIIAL
Chain of rat Thyrotropin Releasing Hormone Receptor (TRH), Trhr (gene 25570) (Q01717 whole entry, looked up): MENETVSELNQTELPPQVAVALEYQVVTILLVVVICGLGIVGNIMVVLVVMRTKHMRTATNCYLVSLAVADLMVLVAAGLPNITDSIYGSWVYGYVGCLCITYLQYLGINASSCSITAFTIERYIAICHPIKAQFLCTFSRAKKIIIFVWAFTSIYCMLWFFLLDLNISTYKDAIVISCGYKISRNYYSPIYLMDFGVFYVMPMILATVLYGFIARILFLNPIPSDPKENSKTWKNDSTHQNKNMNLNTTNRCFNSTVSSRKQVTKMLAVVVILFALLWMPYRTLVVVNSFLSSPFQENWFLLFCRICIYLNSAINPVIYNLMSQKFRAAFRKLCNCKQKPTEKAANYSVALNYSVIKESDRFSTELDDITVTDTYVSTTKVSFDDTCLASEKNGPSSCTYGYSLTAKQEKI
Chain of Luciferin 4-monooxygenase (Photinus pyralis) (P08659 whole entry, looked up): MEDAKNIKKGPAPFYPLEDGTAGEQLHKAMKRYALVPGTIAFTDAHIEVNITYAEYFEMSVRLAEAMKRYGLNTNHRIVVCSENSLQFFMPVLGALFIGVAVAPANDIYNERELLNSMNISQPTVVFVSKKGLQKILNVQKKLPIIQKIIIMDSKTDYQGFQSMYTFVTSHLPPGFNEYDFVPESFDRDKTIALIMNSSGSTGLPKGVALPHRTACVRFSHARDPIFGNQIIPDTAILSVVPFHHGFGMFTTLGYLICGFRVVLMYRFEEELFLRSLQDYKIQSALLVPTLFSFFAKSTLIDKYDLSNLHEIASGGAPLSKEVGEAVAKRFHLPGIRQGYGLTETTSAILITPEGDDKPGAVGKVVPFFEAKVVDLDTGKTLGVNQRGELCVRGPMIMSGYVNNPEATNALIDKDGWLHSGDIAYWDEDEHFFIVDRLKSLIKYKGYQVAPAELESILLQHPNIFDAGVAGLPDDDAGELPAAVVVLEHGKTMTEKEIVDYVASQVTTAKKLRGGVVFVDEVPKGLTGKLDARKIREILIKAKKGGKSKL
Chain of human Phosphodiesterase 10 (PDE10), PDE10A (gene 10846) (Q9Y233 whole entry, looked up): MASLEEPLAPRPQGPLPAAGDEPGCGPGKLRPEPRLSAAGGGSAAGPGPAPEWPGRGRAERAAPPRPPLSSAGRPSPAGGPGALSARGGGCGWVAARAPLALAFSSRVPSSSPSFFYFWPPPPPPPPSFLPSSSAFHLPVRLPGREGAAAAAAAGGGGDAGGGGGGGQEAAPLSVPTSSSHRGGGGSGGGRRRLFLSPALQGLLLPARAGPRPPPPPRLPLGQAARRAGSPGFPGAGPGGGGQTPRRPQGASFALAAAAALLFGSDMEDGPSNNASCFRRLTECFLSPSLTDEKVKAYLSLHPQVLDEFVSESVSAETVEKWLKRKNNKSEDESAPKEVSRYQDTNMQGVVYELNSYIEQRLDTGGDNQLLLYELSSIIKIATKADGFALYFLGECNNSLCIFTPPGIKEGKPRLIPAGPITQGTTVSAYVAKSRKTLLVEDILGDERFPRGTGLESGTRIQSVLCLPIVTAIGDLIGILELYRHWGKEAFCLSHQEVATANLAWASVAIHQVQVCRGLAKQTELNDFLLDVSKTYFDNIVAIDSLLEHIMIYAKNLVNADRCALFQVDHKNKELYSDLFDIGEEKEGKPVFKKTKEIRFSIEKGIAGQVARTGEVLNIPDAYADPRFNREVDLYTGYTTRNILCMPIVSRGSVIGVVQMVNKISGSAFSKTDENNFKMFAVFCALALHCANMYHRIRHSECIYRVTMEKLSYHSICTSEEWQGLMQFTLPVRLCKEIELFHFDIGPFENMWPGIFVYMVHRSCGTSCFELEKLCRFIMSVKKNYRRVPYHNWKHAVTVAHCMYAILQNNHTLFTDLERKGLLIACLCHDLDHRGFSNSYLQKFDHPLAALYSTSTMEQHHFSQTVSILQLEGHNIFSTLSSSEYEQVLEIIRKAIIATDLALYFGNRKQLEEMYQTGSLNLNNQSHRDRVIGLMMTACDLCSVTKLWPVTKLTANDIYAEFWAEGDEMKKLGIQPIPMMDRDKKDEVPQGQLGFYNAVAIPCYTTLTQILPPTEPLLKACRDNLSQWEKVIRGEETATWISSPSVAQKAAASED
Chain of human Retinoic Acid Receptor gamma (RARg), RARG (gene 5916) (P13631 whole entry, looked up, the tested form may be a part): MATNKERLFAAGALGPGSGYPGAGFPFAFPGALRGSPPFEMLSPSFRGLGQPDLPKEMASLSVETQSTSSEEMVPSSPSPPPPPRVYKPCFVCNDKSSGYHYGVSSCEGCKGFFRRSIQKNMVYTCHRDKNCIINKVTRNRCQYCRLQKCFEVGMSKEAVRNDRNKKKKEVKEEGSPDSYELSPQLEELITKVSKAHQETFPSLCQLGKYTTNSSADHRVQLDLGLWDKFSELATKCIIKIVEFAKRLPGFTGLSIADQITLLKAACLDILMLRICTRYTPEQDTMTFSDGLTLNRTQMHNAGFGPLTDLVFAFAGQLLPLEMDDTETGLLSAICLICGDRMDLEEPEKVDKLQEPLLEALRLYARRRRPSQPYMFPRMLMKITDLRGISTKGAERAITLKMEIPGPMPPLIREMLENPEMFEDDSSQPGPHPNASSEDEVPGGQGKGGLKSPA
Chain of Retinoic acid receptor alpha (Homo sapiens) (P10276 whole entry, looked up, the tested form may be a part): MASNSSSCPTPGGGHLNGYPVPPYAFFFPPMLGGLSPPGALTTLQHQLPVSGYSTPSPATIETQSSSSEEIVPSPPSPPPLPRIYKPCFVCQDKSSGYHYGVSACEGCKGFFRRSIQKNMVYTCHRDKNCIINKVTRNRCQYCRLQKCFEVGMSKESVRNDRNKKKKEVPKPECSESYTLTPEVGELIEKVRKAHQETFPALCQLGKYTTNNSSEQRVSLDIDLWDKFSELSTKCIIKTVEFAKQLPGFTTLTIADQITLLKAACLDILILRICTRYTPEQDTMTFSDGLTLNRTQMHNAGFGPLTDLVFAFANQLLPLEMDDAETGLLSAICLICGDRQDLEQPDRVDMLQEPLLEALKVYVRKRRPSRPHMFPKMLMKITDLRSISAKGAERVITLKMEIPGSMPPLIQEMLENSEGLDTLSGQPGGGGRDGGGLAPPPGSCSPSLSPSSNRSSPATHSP

As to `CC(Cc1ccc(C(C)(C)C)cc1)CN1C[C@@H](C)O[C@@H](C)C1` (some centres undefined), the AC50 in assay [1] was 65.8 µM (active).
For the molecule `C=CCN(CC=C)C(=O)C(Cl)Cl`, the result in assay [2], in [3], in [4], in assay [5], in assay [6] and in assay [7] was inactive. Besides, the outcome in assay [8], in assay [9], in assay [10] and in assay [11] was inactive.
As to `COCC(=O)N(c1c(C)cccc1C)N1CCOC1=O`, the outcome in [12], in assay [4], in assay [5], in [6], in assay [7] and in [8] was inactive. For the same molecule, the result in assay [9], in assay [10] and in assay [11] was inactive.
On to `COc1cc(OC)nc(Oc2cccc(Oc3nc(OC)cc(OC)n3)c2C(=O)O)n1`, for which the result in assay [2], in assay [14] and in assay [15] was inactive. In [13], the half-maximal activity concentration (AC50) was 34.9 µM (active).
On to `C=CCc1ccc(OC(=O)Cc2ccccc2)c(OC)c1`, for which the result in assay [16] was inactive.
`[Cl-].[Cl-].[Cl-].[Yb+3]`: the molecule was called inactive in [16].
Turning to `O=[N+]([O-])C=Cc1ccccc1`, the call in assay [12] was inactive. Further, the AC50 is 8.35 µM (active) in assay [4]; 11.1 µM (active) in assay [5]; 14.2 µM (active) in [6]; 5.05 µM (active) in [7]; 12.3 µM (active) in assay [8]; 11.9 µM (active) in assay [9]. Also, the AC50 in assay [10] was 9.76 µM (active); in assay [11], 20 µM (active).
As for `CCCCCCCCCCCCCCCC[N+](C)(C)C`, the result in [2] was inactive. The AC50 in assay [13] was 51.5 µM (active); in [14], 10.2 µM (active); in assay [15], 92.4 µM (active); in assay [3] it was 100 µM (active).
For the molecule `ClC1=C(Cl)[C@]2(Cl)[C@@H]3[C@@H](Cl)[C@H](Cl)C[C@@H]3[C@@]1(Cl)C2(Cl)Cl`, in [17], the result was inactive.
In the case of `C[N+](C)=CCl`, the outcome in assay [18] was inactive.
As to `Nc1ccccc1`, the concentration at half-maximal activity (AC50) in [13] is 0.759 µM (active). Besides, the result in assay [14], in [15], in assay [19] and in assay [3] was inactive.
For the molecule `CC(C)c1ccc(O)cc1`, the AC50 in assay [13] is 2.24 µM (active). Further, the outcome in [14] and in assay [15] was inactive.
For `O=S(=O)(O)OOS(=O)(=O)O`, the result in assay [16], in assay [2] and in assay [3] was inactive.
Turning to `CCOC(=O)COc1ccc(Cl)cc1Cl`, the result in assay [20] and in [19] was inactive.
In the case of `CCc1cccc(C)c1N(C(=O)CCl)[C@@H](C)COC`, the molecule was called inactive in [20] and in [19].
For `Nc1cc(Cl)cc(Cl)c1`, the result in assay [2], in [14] and in [15] was inactive. Also, the concentration at half-maximal activity (AC50) in [13] is 17.1 µM (active).
For the molecule `CN1C(=O)CCS(=O)(=O)C1c1ccc(Cl)cc1` (centres undefined), the molecule was classed as inactive in assay [20], in assay [17] and in assay [19].

The values are drawn from PubChem BioAssay (EPA / NIEHS).
